The values that follow come from PubChem BioAssay.

In general, inhibition refers to the relative decrease from the control value, in per cent.

Experiment [1] is described as follows: yeast TOR pathway RPL19A-GFP modulators, primary screen, cell-based, S. cerevisiae, multiplex flow cytometry (AID 1862; in the data active = percent of DMSO control GFP below about 86%;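 also: lower values mimic rapamycin by blocking the RPL19A rise seen in DMSO cells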). To be noted: S. cerevisiae RPL19A-GFP strain, flow cytometry fluorescence, 3 h; at 10 µM; stronger effect = lower value. A general note: Flow cytometry measures light scatter and fluorescence of single cells or particles in a stream.
Experiment [2] is described as follows: modulators of MEP2-GFP levels in yeast, primary screen, S. cerevisiae, multiplex flow cytometry (AID 1867;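 active = GFP response, as percent of the DMSO control, above the screen-wide mean plus 3 SD, about 139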;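 also: median GFP channel fluorescence of barcode-gated MEP2-GFP cells measured by flow cytometry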). Particulars: S. cerevisiae MEP2-GFP strain, 3 h, at 10 µM, stronger effect = higher value, 100% means same as DMSO wells.
Experiment [3] in a line: modulators of CIT2-GFP expression in yeast, primary screen, S. cerevisiae, GFP fusion, multiplex flow cytometry (AID 1870;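 active = percent response above a set limit, the screen-wide mean plus 3 SD, cut at about 130% in these data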;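 also: barcoded CIT2-GFP strain pooled with four other GFP strains with rapamycin as positive control; median GFP fluorescence per well over plate mean of DMSO wells so 100% = DMSO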). To be noted: 3 h, at 10 µM, stronger effect = higher value.
Experiment [4] is described as follows: modulators of LAP4-GFP expression in yeast, primary screen, S. cerevisiae, multiplex flow cytometry (AID 1873;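 active = GFP signal, as percent of the solvent control, above the screen mean plus 3 SD, about 149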). Particulars: 3 h, at 10 µM, stronger effect = higher value.
Experiment [5] can be described thus: modulators of AGP1-GFP expression in yeast TOR pathway, primary screen, cell-based, multiplex flow cytometry, S. cerevisiae (AID 1887;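 active = GFP signal above the screen-wide mean plus 3 SD, that is over about 124.5% of the solvent control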;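 also: AGP1-GFP fusion strain of S. cerevisiae within a five-strain barcoded multiplex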). Particulars: 3 h, at 10 µM, stronger effect = higher value.
Experiment [6] is described as follows: inhibitors of CD8+ T cell-vesicle binding, pilot screen, LFA-1/ICAM-1 modulator project, MLPCN validation set, flow cytometry (AID 2523;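 active = response below a set limit, under 55% cells CD8-positive and vesicle-bound, and CD8 cells' 90th-percentile brightness under 279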;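 as to vesicle binding response: mean PE anti-B7-1 fluorescence of CD8+ cells relative to row control; 100% = QL9-loaded vesicles with DMSO vehicle in the same plate row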). To be noted: 2C mouse CD8+ T cells, at 7 µM, stronger effect = lower value; double positive events: measured here: CD8+/vesicle+ event percentage.
Experiment [7] deals with Integrin beta-1 (Homo sapiens) + Integrin alpha-4 (Homo sapiens) (UniProt P13612+P05556). Briefly: inhibition of HUTS-21 binding to VLA-4, pilot screen, VLA-4 allosteric modulator project, U937 cells, HUTS-21 mAb, flow cytometry, validation set (AID 2674).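 Also: antibody binding induced by the VLA-4 ligand LDV present at three times its Kd; 0% = LDV ligand with antibody and no compound and 100% = antibody without LDV.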 To be noted: HUTS-21 LIBS mAb binding, at 6.7 µM, stronger effect = higher value, binding induced by LDV ligand.
A short description of experiment [8]: superoxide lowering in aged yeast cells, pilot screen, validation compound set (AID 2706;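 active = superoxide response below 65% of plate, a cut near 3 SD across the whole screen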;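 also: yeast exposed to compound for one week at 30 degrees C before staining; 100% = mean of all compound wells on the same plate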). Particulars: S. cerevisiae aging, superoxide DHE fluorescence; at 10 µM, stronger effect = lower value.
The target in experiment [9] is Beta-adrenergic receptor kinase 1 (Homo sapiens) (UniProt P25098). The experiment in a line: GRK2 binders displacing RNA aptamer, biochemical, validation, human GRK2, bead flow cytometry (AID 488806;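 active = aptamer binding inhibition above 30%, about 3 SD of noise from non-fluorescent compounds; inactive = inhibition at or below 30%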). To be noted: bead-bound GRK2, FAM-aptamer displacement, at 10 µM, stronger effect = higher value.
The target of experiment [10] is AP-2 complex subunit beta (Homo sapiens) (UniProt P63010). Briefly: inhibitors of arrestin peptide binding to AP2, pilot screen, biochemical, validation set, GST-AP2 beads, flow cytometry (AID 504541;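 active = inhibition above 54%, about 3 SD of non-fluorescent compounds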;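 also: AP2 carries R879A mutation and is captured from E. coli lysate; bead-bound FITC arrestin peptide fluorescence measuring arrestin peptide binding to AP2; 0% = DMSO wells and 100% = excess unlabeled arrestin peptide control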). To be noted: FITC arrestin peptide, at 10 µM, stronger effect = higher value, AP2 beta2 appendage fragment, R879A mutant.
Experiment [11] in a line: yeast V-ATPase proton transport modulators, S. cerevisiae, pHLuorin, HTS validation (AID 504600; in the data active = response above about 15%;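 also: plate controls were DMSO for no effect and reference compound for full effect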). Particulars: S. cerevisiae pHLuorin cytosolic pH, at 10 µM, stronger effect = higher value.
The subject of experiment [12] is anti-desmoglein-3 scFv antibody binding to human DSG3. Briefly: inhibitors of anti-DSG3 scFv binding to DSG3, pilot screen, biochemical, validation compound set, bead-based, flow cytometry (AID 588368;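 active = binding below the plate cutoff, the plate median minus 3 SD, with a reading above zero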;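 also: signal is the median channel fluorescence of bead-bound GFP antibody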). To be noted: Protein G beads, DSG3-Fc, scFv-GFP binding, at 10 µM, stronger effect = lower value.
A short description of experiment [13]: inhibitors of fungal efflux pumps CDR1, CDR2, MDR1, pilot screen, validation compound set, multiplex, phenotypic (AID 588506;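 active = efflux inhibition above 0.42, the validation set average plus 4 SD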;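 also: Nile Red retained in cells so higher fluorescence means more efflux inhibition; 0 = negative control wells and 1 = enniatin B 25 µM full block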). To be noted: S. cerevisiae pump-expressing triplex, Nile Red efflux flow cytometry; at 10 µM; stronger effect = higher value; the pumps come from Candida albicans.
For experiment [14], the target named is ATP-binding cassette sub-family B member 6 (Homo sapiens) (UniProt Q9NP58). Briefly: ABCB6 transporter inhibitors, pilot screen, K562-ABCB6 cells, flow cytometry, validation set (AID 588550;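 active = inhibition above the screen-wide mean plus 3 SD, about 51%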;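 also: 0% = DMSO wells and 100% = benzethonium chloride 70 µM positive control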). To be noted: K562-ABCB6 porphyrin accumulation, 1 h, at 10 µM, stronger effect = higher value.
Experiment [15] is described as follows: promoters of myeloid differentiation in arrested cells, primary screen, cell-based, GFP/MAC1 double positive, flow cytometry, validation set (AID 588685;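 active = differentiation response of at least 50%, scaled between solvent and reference control, from cells with both markers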;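 also: compound exposure lasts four days before antibody staining and flow analysis; 0% = DMSO wells and 100% = 5 µM fulvestrant positive control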). To be noted: ER-HoxA9 marrow cells, stronger effect = higher value, normalized: vehicle 0, fulvestrant 100.

Records with an inconclusive call do not appear. Activity calls are given as the source filed them.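 The calls were made as follows, unless noted: active = inhibition above 50%, about 3 SD of the validation set; inactive = the rest.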

ATP-binding cassette sub-family B member 6 (Homo sapiens), sequence (Q9NP58 whole entry, looked up): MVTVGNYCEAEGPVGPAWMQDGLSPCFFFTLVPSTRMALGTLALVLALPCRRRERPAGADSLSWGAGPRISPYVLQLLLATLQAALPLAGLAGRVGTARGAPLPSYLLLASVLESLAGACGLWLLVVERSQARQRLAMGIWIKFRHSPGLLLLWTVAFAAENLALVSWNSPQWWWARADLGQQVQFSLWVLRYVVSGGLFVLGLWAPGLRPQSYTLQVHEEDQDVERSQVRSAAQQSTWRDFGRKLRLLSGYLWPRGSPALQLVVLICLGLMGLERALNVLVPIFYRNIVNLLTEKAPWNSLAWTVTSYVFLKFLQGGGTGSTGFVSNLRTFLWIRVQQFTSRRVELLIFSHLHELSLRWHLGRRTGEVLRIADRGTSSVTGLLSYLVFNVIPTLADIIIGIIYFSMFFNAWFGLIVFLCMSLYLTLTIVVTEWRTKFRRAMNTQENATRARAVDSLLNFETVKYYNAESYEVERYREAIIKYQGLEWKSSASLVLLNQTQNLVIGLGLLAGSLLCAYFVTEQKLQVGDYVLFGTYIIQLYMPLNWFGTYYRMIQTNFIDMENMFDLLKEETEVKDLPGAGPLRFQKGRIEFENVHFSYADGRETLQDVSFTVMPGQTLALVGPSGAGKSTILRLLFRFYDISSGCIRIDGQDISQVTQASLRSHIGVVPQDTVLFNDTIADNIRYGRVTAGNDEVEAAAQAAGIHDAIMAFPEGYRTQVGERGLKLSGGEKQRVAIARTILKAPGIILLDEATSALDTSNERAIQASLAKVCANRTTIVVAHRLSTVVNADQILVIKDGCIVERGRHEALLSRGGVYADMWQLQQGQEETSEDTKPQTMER
Beta-adrenergic receptor kinase 1 (Homo sapiens), sequence (P25098 whole entry, looked up): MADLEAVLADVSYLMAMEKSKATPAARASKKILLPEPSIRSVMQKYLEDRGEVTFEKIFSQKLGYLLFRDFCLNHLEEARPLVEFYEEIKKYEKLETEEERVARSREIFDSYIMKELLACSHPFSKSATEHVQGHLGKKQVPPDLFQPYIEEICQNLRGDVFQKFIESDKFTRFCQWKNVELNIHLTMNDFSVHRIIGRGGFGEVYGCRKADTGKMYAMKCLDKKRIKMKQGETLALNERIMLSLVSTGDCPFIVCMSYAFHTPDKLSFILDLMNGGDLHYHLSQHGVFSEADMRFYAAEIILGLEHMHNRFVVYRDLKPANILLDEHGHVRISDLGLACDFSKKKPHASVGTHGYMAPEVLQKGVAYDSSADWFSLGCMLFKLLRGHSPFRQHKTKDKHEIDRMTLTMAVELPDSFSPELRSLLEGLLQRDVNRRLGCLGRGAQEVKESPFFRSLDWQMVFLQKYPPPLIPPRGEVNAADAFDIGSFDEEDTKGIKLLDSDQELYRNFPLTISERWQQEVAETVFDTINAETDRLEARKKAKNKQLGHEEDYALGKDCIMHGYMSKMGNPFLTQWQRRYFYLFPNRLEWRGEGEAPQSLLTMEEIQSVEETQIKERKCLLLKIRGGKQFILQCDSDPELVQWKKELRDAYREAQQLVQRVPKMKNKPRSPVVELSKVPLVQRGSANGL
Integrin beta-1 (Homo sapiens) + Integrin alpha-4 (Homo sapiens), sequence (P05556 whole entry, looked up): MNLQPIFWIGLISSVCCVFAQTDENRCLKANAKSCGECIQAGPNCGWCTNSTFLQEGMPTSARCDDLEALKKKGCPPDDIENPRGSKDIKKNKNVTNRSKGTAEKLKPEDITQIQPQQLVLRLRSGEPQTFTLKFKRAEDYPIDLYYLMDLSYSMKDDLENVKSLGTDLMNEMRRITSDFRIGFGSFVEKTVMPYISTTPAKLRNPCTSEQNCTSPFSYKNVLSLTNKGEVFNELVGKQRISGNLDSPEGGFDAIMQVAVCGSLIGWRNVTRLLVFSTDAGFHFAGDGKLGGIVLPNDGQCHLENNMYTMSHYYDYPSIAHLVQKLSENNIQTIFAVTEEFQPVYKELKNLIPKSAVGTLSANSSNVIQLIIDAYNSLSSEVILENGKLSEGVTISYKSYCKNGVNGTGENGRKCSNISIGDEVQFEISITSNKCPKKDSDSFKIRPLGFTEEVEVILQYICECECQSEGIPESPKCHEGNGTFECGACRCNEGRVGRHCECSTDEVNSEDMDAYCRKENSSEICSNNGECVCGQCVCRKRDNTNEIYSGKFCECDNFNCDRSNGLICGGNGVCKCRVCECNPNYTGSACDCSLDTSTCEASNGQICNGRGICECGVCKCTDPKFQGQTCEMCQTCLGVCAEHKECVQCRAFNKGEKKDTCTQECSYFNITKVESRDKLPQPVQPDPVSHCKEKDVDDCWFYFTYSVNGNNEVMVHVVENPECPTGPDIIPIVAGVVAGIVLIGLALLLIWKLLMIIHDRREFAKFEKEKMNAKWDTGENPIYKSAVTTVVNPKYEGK
Integrin beta-1 (Homo sapiens) + Integrin alpha-4 (Homo sapiens), sequence (P13612 whole entry, looked up): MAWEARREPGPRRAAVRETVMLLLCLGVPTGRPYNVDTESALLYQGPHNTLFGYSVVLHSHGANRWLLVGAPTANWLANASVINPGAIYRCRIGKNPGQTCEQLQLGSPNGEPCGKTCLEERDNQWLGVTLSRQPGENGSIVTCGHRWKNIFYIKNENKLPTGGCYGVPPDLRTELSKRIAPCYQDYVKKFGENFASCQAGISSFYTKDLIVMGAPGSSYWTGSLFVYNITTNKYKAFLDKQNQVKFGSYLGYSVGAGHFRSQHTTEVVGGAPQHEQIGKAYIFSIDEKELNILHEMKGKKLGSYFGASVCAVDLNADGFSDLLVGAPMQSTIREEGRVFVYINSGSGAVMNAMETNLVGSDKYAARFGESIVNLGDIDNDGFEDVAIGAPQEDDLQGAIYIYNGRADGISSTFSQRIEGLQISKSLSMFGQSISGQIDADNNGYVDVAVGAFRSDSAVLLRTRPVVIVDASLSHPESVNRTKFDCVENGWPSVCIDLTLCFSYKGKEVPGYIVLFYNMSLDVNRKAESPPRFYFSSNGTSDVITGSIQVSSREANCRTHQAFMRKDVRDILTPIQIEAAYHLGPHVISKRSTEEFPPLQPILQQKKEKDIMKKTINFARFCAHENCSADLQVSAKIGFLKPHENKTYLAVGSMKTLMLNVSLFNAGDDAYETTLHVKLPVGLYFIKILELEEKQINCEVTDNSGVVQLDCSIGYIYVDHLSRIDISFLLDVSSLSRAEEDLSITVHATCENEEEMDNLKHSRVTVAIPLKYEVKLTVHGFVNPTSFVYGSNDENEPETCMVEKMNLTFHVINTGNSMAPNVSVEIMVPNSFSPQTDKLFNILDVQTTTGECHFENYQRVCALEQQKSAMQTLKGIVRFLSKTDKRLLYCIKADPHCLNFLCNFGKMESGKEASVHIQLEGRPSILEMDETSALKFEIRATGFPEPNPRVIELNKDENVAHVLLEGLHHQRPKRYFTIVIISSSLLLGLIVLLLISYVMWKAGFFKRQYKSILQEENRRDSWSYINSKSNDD
AP-2 complex subunit beta (Homo sapiens), sequence (P63010 whole entry, looked up, the tested form may be a part, one chain of several): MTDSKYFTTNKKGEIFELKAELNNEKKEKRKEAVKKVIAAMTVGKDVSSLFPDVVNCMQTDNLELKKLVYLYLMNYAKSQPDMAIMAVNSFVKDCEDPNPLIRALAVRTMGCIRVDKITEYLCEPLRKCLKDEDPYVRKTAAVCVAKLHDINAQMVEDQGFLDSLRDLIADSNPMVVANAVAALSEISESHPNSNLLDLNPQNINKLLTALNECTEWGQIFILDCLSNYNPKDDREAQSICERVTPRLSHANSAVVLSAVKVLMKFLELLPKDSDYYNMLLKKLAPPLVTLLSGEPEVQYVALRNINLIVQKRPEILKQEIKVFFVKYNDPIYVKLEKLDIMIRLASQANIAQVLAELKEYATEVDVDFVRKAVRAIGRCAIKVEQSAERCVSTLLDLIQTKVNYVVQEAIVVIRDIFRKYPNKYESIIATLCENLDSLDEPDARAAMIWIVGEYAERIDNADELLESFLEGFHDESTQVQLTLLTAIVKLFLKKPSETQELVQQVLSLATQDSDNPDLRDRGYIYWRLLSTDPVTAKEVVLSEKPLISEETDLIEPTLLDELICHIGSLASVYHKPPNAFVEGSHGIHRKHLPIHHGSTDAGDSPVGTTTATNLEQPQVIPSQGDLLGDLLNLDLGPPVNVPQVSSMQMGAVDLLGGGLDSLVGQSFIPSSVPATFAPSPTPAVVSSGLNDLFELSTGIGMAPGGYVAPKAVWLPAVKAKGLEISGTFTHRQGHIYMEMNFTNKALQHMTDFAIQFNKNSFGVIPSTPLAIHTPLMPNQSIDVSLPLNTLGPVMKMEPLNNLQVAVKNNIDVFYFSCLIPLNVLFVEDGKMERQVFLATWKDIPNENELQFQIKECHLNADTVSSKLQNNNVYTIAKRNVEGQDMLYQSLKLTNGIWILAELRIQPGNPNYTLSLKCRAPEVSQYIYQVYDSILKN

For the molecule `CC(C)[N+](C)(CCOC(=O)C1c2ccccc2Oc2ccccc21)C(C)C`, in [1], the percent of DMSO control GFP was 99.6% (inactive). The results for the GFP response vs DMSO in [2] and in experiment [4] were 101% (inactive) and 85.3% (inactive), respectively. In experiment [3], the percent response of DMSO control is 109% (inactive). Also, the GFP response, % of DMSO in experiment [5] was 101% (inactive). The double positive events in experiment [6] amounted to 56%. In experiment [6], the vesicle binding response was 192% (inactive). For the same molecule, the inhibition in experiment [7] is 1.62% (inactive); in experiment [10] it was -3.24% (inactive); in experiment [14], 7% (inactive). Also, in experiment [8], the superoxide response (% of plate) is 81.9% (inactive). In addition, the aptamer binding inhibition in experiment [9] was 0% (inactive). Also, the response in [11] was 9.45% (inactive). The binding (% of control) in experiment [12] is 97.3% (inactive). Besides, in experiment [13], the efflux inhibition (fraction of control) was -0.09 (inactive). The differentiation response in experiment [15] is 1.41% (inactive).
Turning to `CC1(C)S[C@@H]2[C@H](NC(=O)C(C(=O)O)c3ccccc3)C(=O)N2[C@H]1C(=O)O` (stereo not given in full), the percent of DMSO control GFP in experiment [1] was 96.3% (inactive). The GFP response vs DMSO in [2] was 94.8% (inactive); in experiment [4], 88.3% (inactive). Further, the percent response of DMSO control in experiment [3] was 105% (inactive). Further, the GFP response, % of DMSO in experiment [5] is 98.5% (inactive). Further, in experiment [6], the double positive events was found to be 53.1%. For the same molecule, the vesicle binding response in experiment [6] was 212% (inactive). Further, the inhibition is 2.56% (inactive) in experiment [7], 1.78% (inactive) in [10] and 9% (inactive) in [14]. In [8], the superoxide response (% of plate) is 108% (inactive). Also, in experiment [9], the aptamer binding inhibition was 4% (inactive). Further, in experiment [11], the response was -1.48% (inactive). Further, in experiment [12], the binding (% of control) is 97.2% (inactive). The efflux inhibition (fraction of control) in experiment [13] is -0.12 (inactive). Also, in experiment [15], the differentiation response was 1.41% (inactive).
Take `C[N+]12CCCCC1C(COC(=O)c1ccc3c(c1)OCO3)CCC2` (stereo not given): the percent of DMSO control GFP in experiment [1] was 97.6% (inactive). The GFP response vs DMSO was 96.9% (inactive) in experiment [2] and 85.3% (inactive) in [4]. Also, the percent response of DMSO control in experiment [3] was 97.9% (inactive). The GFP response, % of DMSO in [5] was 93.9% (inactive). In experiment [6], the double positive events is 62%. Also, in [6], the vesicle binding response is 116% (inactive). In addition, the inhibition is 10.9% (inactive) in experiment [7], -3.8% (inactive) in experiment [10] and 12% (inactive) in [14]. Besides, the superoxide response (% of plate) in [8] was 99.1% (inactive). For the same molecule, in experiment [9], the aptamer binding inhibition was 5% (inactive). Besides, in experiment [11], the response is 1.26% (inactive). The binding (% of control) in experiment [12] was 96.7% (inactive). Also, the efflux inhibition (fraction of control) in experiment [13] is 0.14 (inactive). Also, the differentiation response in [15] is -19.6% (inactive).
As for `Clc1ccc(OCCCN2CCCCC2)c(Br)c1`, the percent of DMSO control GFP in [1] is 105% (inactive). Further, the GFP response vs DMSO was 95.9% (inactive) in experiment [2] and 88.3% (inactive) in experiment [4]. The percent response of DMSO control in [3] was 112% (inactive). Also, in experiment [5], the GFP response, % of DMSO is 98.7% (inactive). This molecule had a double positive events in [6] of 57.1%. Besides, the vesicle binding response in experiment [6] was 202% (inactive). Moreover, the figures for the inhibition in experiment [7], in experiment [10] and in experiment [14] were 4.42% (inactive), -6.22% (inactive) and 7% (inactive), respectively. Besides, the superoxide response (% of plate) in experiment [8] is 88.5% (inactive). Moreover, in experiment [9], the aptamer binding inhibition was -2% (inactive). Besides, the response in [11] was 0.07% (inactive). Further, the binding (% of control) in experiment [12] was 103% (inactive). Also, the efflux inhibition (fraction of control) in [13] was -0.35 (inactive). The differentiation response in experiment [15] was 0% (inactive).
For the molecule `Nc1ccc(S(=O)(=O)c2ccc(N)cc2)cc1`, the percent of DMSO control GFP in experiment [1] was 100% (inactive). For the same molecule, the GFP response vs DMSO in experiment [2] is 102% (inactive); in experiment [4] it was 103% (inactive). The percent response of DMSO control in experiment [3] was 93% (inactive). Besides, the GFP response, % of DMSO in experiment [5] is 99.3% (inactive). This molecule came in with a double positive events in experiment [6] of 63.7%. For the same molecule, the vesicle binding response in [6] is 142% (inactive). Moreover, the inhibition in experiment [7] was 8.15% (inactive); in experiment [10], 2.16% (inactive); in experiment [14] it was 5% (inactive). In addition, the superoxide response (% of plate) in [8] was 97.8% (inactive). In addition, in experiment [9], the aptamer binding inhibition is 0% (inactive). In experiment [11], the response is -1.03% (inactive). Moreover, the binding (% of control) in experiment [12] was 100% (inactive). Moreover, in experiment [13], the efflux inhibition (fraction of control) is 0.14 (inactive). In addition, in experiment [15], the differentiation response is -5.05% (inactive).
